This is a sample that favours compounds with a hit; in the whole collection about 2.4% have one here.
CHO-K1 Ca ag – counter-screen for M1 agonists: effect in parental CHO-K1 cells. 360,000 compounds, 0.48% hits. Fluo-8 calcium fluorescence; scaled to maximal ATP response, vehicle zero. activation, % at 3 µM; in the data active means activation above about 15%;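 further: untransfected CHO-K1 host cells lacking M1 receptor as counterscreen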
CHRM1 agonist – activates human CHRM1 receptor; P11229; CHO-K1 hM1, Fluo-8 calcium fluorescence, agonist mode; 0% DMSO, 100% acetylcholine EC100; activation, % at 3 µM; 360,000 compounds, 0.33% hits;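 active means activation above the run's mean compound activation plus 3 SD, cut at about 16% in these data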;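 further: peak over basal fluorescence ratio within a 140 s kinetic read after compound addition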
Target sequence (P11229 whole entry, looked up): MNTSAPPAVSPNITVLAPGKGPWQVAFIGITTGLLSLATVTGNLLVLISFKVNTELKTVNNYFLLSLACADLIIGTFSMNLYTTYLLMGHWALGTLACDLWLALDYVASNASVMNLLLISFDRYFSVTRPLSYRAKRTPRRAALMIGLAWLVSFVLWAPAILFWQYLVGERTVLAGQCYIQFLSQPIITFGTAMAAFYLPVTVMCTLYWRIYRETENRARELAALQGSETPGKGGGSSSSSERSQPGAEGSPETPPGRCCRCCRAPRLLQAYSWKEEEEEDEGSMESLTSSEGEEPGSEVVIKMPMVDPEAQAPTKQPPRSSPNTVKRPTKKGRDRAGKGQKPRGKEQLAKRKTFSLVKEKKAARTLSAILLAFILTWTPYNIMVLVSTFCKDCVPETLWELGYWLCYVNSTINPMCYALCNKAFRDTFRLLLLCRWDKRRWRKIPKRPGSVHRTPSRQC
CHRM1 antagonist – blocks human M1 muscarinic receptor; CHO-K1 hM1, Fluo-8 calcium fluorescence, ACh EC80 antagonist; inhibition, % at 3 µM; 360,000 compounds, 1.3% hits; AID 588852;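 active means percent inhibition above its own plate's cutoff, namely the mean of that plate's compound wells plus 3 SD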;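 further: peak over basal fluorescence ratio during 140 s after agonist addition; 0% = ACh EC80 plus DMSO and 100% = DMSO alone without agonist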
M1 PAM – positive allosteric modulators of human M1 muscarinic receptor; P11229; CHO-K1 hM1, Fluo-8 calcium fluorescence, ACh EC20; 0% = ACh EC20, 100% = maximal ACh; activation, % at 3 µM; 360,000 compounds, 0.088% hits; AID 588819; in the data active means activation above about 19%, passing the limit was not always enough
M1 PAM parental – counter-screen for M1 PAMs: effect in parental CHO-K1 cells | ATP EC20, Fluo-8 calcium fluorescence; 0% at ATP EC20, 100% at ATP max | activation, % at 3 µM | 360,000 compounds, 0.02% hits | AID 602247;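 active means activation above the run cutoff, the mean activation of all test compounds plus 3 SD, cut at about 40% in these data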;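 further: peak over basal fluorescence ratio in a 140 s read after ATP addition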
CHO-K1 Ca antag – counter-screen for M1 antagonists: effect in parental CHO-K1 cells; inhibition, % at 3 µM; ATP-induced calcium, Fluo-8 fluorescence; 360,000 compounds, 0.6% hits; AID 602250;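 active means inhibition above a per-plate cutoff, the plate's mean sample inhibition plus 3 SD, cut at about 24% in these data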;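 further: 0% = DMSO plus EC80 ATP and 100% = DMSO alone without ATP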
An asterisk follows results filed as active; . = no result shown.

SMILES	CHO-K1 Ca ag	CHRM1 agonist	CHRM1 antagonist	M1 PAM	M1 PAM parental	CHO-K1 Ca antag
S=C(NCc1ccco1)NCc1ccco1	0.0	-3.2	-17.5	11.2	11.9	-9.3
COc1ccccc1NC(=O)Nc1nc(C(C)(C)C)cs1	31.0*	-3.9	-6.3	6.5	36.7	-25.0
CC1(C)OC(=O)C=C[C@]2(C)[C@H]3CC[C@@]4(C)[C@H](C(=O)O)OC(=O)[C@H]5O[C@]54[C@]3(C)C(=O)C[C@@H]12	0.3	-2.2	-9.9	9.6	12.8	-18.9
CN(C(=O)COC(=O)c1ccc(CN2CCCC2=O)cc1)c1ccccc1	1.0	-7.9	67.7*	-28.5	0.4	-15.2
O=C(CCCCCn1c(=S)[nH]c2cc3c(cc2c1=O)OCO3)N1CCN(C2CCCCC2)CC1	1.6	-3.8	36.6*	-17.6	-2.6	5.4
O=C(Nc1ccc(S(=O)(=O)Nc2ccnn2-c2ccccc2)cc1)C(F)(F)F	-0.2	-2.3	-9.7	13.2	20.7	-8.4
CCOC(=O)C1=C(COC(=O)/C=C/c2ccccc2F)NC(=O)NC1C (stereo not drawn)	2.4	-0.1	27.0*	-13.2	-30.7	20.9
C=CC[C@@H](CC(=O)N[C@H](CO)Cc1ccccc1)C(=O)N[C@H](COC(=O)[C@@H](CC=C)Cc1ccc(F)cc1)Cc1c[nH]c2ccccc12	3.0	-4.6	12.1	1.3	6.7	-4.1
COc1ccccc1CN1CCC(CNS(=O)(=O)c2cc(-c3cc(C)no3)ccc2C)CC1	6.4	-2.7	66.2*	-24.4	7.3	-23.4
S=c1[nH]nc(Cc2ccccc2)n1Cc1ccco1	0.7	-12.6	92.3*	-33.0	7.8	-15.7
CN(Cc1ccccc1F)C(=O)CNC(=O)Cc1cccc2ccccc12	1.3	-3.0	-6.4	7.1	20.7	-9.9
CC(=O)c1c(C)cc(C)c(CSc2ccccn2)c1C	0.3	-3.7	8.7	-6.4	0.4	-7.5
CCOC(=O)C1=C(COC(=O)c2ccc3ccccc3c2O)NC(=O)NC1C (stereo not drawn)	-0.2	1.5	-7.0	12.5	-4.5	-1.0
Cn1ccnc1SCC(=O)Nc1ccc(Br)cc1C(F)(F)F	0.5	-4.7	-3.4	1.7	6.7	-0.5
COc1ccc(CN(C)C(=O)c2cc(-c3ccc(OC)c(OC)c3)nc3ccccc23)c(OC)c1	4.7	-2.1	29.4*	-8.1	3.5	6.5
CCOC(=O)c1nonc1NC(C)=O	0.4	-3.0	-6.4	9.9	-0.2	4.1
NS(=O)(=O)c1ccc(CCNC(=O)c2ccc(Cl)c(S(=O)(=O)NCc3ccco3)c2)cc1	2.2	-0.4	-4.2	6.3	13.6	-3.5
Cc1ccc(N2CCN(CCc3nc4cc(NC(=O)c5ccco5)ccc4n3C)CC2)cc1	0.6	-6.1	25.1*	-22.4	-5.0	10.6
c1ccc(CN2CCN(C(c3ccccc3)c3ccccc3)CC2)cc1	0.4	-9.4	44.2*	-25.4	15.0	-10.1
COc1cc(NC(=S)N2CCN(C(c3ccccc3)c3ccccc3)CC2)cc(OC)c1	-0.1	-7.7	29.8*	-23.0	2.9	-2.7
O=C(O)c1ccc(NS(=O)(=O)c2ccc3c(c2)C(=O)c2ccccc2C3=O)cc1	-0.8	-3.3	0.3	-2.6	-17.8	24.6*
O=C(CSc1nc2c(c(=O)[nH]1)CCC2)Nc1cccc(Cl)c1	0.0	17.1*	-11.7	15.4	8.6	-0.8
COc1cccc(-c2nc(CS(=O)(=O)CC(=O)NCCCc3ccccc3)c(C)o2)c1	0.4	-2.6	40.1*	-20.7	19.7	-11.7
COc1ccc2cc(C(N)=O)c(=Nc3ccccc3)oc2c1	0.0	-7.0	-7.2	12.3	20.8	-3.1
COc1ccc(C(CC(=O)Nc2cc(C)ccn2)N2Cc3ccccc3C2=O)cc1 (stereo not drawn)	1.6	-0.9	-3.6	2.6	6.3	-9.2
SMILES	CHO-K1 Ca ag	CHRM1 agonist	CHRM1 antagonist	M1 PAM	M1 PAM parental	CHO-K1 Ca antag
COC(=O)c1ccc(COC(=O)C(CCSC)NC(=O)COc2ccccc2)cc1 (stereo not drawn)	6.9	-1.8	-6.7	-0.7	-4.0	-5.5
CSCCC(NC(N)=O)C(=O)Nc1cccc(C#N)c1 (stereo not drawn)	-0.5	-8.6	0.7	4.9	0.2	5.8
NC(=O)C1CCN(c2ncc(C(F)(F)F)cc2Cl)CC1	-0.1	-10.1	39.5*	-10.5	22.2	-9.4
CCOCCNC(=O)c1ccccc1C(=O)NCCOCC	-0.2	-3.3	-8.4	7.1	-2.6	30.4*
CC(=O)Oc1cc2c(cc1Cl)C1(CC(c3ccccc3Cl)O2)CC(C)(C)NC(=S)N1 (stereo not drawn)	0.5	-3.1	47.2*	-11.8	11.2	-5.0
CN1CCC(OC(=O)COc2ccccc2)CC1	0.0	-3.1	51.3*	-18.1	2.3	-2.1
O=C(COC(=O)CNC(=O)c1ccccc1)NCCc1ccccc1	0.8	-3.1	-7.6	10.8	12.1	-6.9
CCOC(=O)C1CCN(C(=O)c2cccc(S(=O)(=O)N3CCCc4ccccc43)c2)CC1	3.1	-4.1	-16.3	8.9	19.6	-7.8
Oc1ccccc1Oc1ncc(Br)c(N2CCOCC2)n1	0.6	-6.0	83.7*	-22.8	18.3	-0.4
COc1ccc(CC(=O)NC(C)c2nnc(SCC(=O)c3ccc(Br)cc3)n2C)cc1 (stereo not drawn)	0.7	-9.4	2.0	5.5	2.1	-16.3
CSc1ccc(S(=O)(=O)Nc2ccc3c(c2)NC(=O)CC3)cc1	16.2*	-9.1	5.7	-8.8	2.1	14.2
COC(=O)c1ccc(CO/N=C(\NC(C)=O)c2nonc2NC(C)=O)cc1	0.5	17.0*	-8.0	2.2	17.1	-9.4
Cc1cc(C)nc(/N=C(\N)N2CCCCCC2)n1	0.1	-12.5	29.9*	-23.5	10.3	-1.8
COc1ccc(C2/C=C\CN(C(=O)C3CCCC3)CC(=O)N2Cc2ccc(F)cc2)cc1 (stereo not drawn)	-0.3	4.0	-22.4	31.6*	6.7	-13.4
COc1cc(/C=N/NC(=O)c2cc(-c3cccc(OC(C)C)c3)nc3ccccc23)ccc1O	1.2	-1.1	24.7	-11.9	4.4	-4.1
Cc1cccc2sc(N(CCCN(C)C)C(=O)c3ccc(Cl)s3)nc12	2.6	-3.3	50.9*	-18.3	20.3	-14.6
C=CCn1c(-c2cc(-c3ccccc3)sc2N)n[nH]c1=S	0.2	-3.8	3.7	1.4	-6.6	-5.3
CCOC(=O)N1CCC(N2CCCC(CO)(Cc3cccc(Cl)c3)C2)CC1 (stereo not drawn)	1.8	-0.4	39.4*	-15.0	8.4	-11.3
CCC(c1nnnn1-c1ccc2c(c1)OCCO2)N1CCN(c2ncccc2C(F)(F)F)CC1 (stereo not drawn)	3.7	.	.	.	4.1	-7.6
CCCCOc1ccc(C(=O)N2CCCC2)cc1	-0.3	-4.7	1.3	1.2	13.7	15.2
CCOC(=O)N1CCN(Cc2nc3cc(NC(=O)c4cccs4)ccc3n2C)CC1	1.1	-6.4	25.8*	-15.9	-1.5	-1.0
